Values without a mark were called inactive. Inconclusive results are not listed. Where a call stands in place of a potency, no number is given. Calls of active or inactive are those of the source. Calls follow the shape of the dose curve; as a rule, active = well fitted curve in the direction sought with a large enough effect in the repeat runs; inconclusive = weak or mixed curves; inactive = no such curve, though single readings can be large; an effect the other way counts as inactive or inconclusive.
Assays:
[1] = Caspase-3/7 induction in HepG2 cells by small molecules, qHTS assay (AID 1346978); also: nearly all actives have a fitted effect of over 15% in size
In short: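 Wild-type HepG2 cells (2,000/well) were settled 5 h at 37 C, 5% CO2, then exposed to compounds in DMSO for 17 h. Caspase-3/7 activity was read by luminescence 30 min after adding Caspase-Glo 3/7 reagent at room temperature.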

[2] = Caspase-3/7 induction in CHO-K1 cells by small molecules, qHTS cell viability counter screen (AID 1346979); also: nearly all actives have a fitted effect of over 35% in size; also: potency is read from the fitted curve at half-maximal effect
In short: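 Cytotoxicity counter screen: CellTiter-Fluor added to compound-treated wild-type CHO-K1 cells at 16 h (37C, 5% CO2), fluorescence measured 1 h later; same wells as caspase-3/7 measurement.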

[3] = Caspase-3/7 induction in CHO-K1 cells by small molecules, qHTS assay (AID 1346980); also: nearly all actives have a fitted effect of over 15% in size
In short: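 Wild-type cells were seeded at 1,500 per well and settled 5 hr at 37 C, 5% CO2, then exposed to DMSO-dissolved compounds for 17 hr. Caspase-Glo 3/7 reagent was added, and luminescence was read after 30min at room temperature.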

[4] = Caspase-3/7 induction in HepG2 cells by small molecules, qHTS cell viability counter screen (AID 1346981); also: nearly all actives have a fitted effect of over 30% in size; also: potency is read from the fitted curve at half-maximal effect; as to activity change, negative = cytotoxicity: series mostly up to about 92 µM
In short: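 Treatment of HepG2 cells with DMSO-delivered compounds ran 16 hr at 37 C following a 5-hr pre-incubation of 2,000 cells/well. CellTiter-Fluor fluorescence, read after 1 hr, served as the viability measure in a qHTS format.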

[5] = molecular target: Nuclear receptor subfamily 1 group I member 2 (Homo sapiens) (UniProt O75469); assay: Human pregnane X receptor (PXR) small molecule agonists, qHTS assay (AID 1346982); also: nearly all actives have a fitted effect of over 35% in size; also: potency is read from the fitted curve at half-maximal effect
In short: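 Stable HepG2 line reporting PXR-mediated CYP3A4 expression via luciferase. Treatment: 24 hr with compounds in DMSO at 37 C. Detection: ONE-Glo luminescence.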

[6] = molecular target: Cytochrome P450 2D6 (Homo sapiens) (UniProt P10635); assay: Cytochrome P450 Family 2 Subfamily D Member 6 (CYP2D6) small molecule antagonists: luciferase reporter qHTS assay (AID 1671196); also: nearly all actives have a fitted effect of over 50% in size; also: potency is read from the fitted curve at half-maximal effect; as to activity change, negative = inhibition: series mostly up to about 120 µM
In short: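 Chemicals tested for interference with CYP2D6 activity; proluciferin substrate, NADPH regeneration, 1 h at room temperature, luminescent detection.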

[7] = molecular target: Cytochrome P450 2C19 (Homo sapiens) (UniProt P33261); assay: Cytochrome P450 Family 2 Subfamily C Member 19 (CYP2C19) small molecule antagonists: luciferase reporter qHTS assay (AID 1671197); also: nearly all actives have a fitted effect of over 65% in size; also: potency is read from the fitted curve at half-maximal effect; as to activity change, negative = inhibition: series mostly up to about 120 µM
In short: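 P450-Glo CYP2C19 system: enzyme-substrate mix with compound 10 min at room temperature, then NADPH regeneration solution, 1 h at 37C. Proluciferin-to-luciferin conversion detected by luminescence after 20 min with detection reagent; ketoconazole as positive control.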

[8] = molecular target: Cytochrome P450 2C9 (Homo sapiens) (UniProt P11712); assay: Cytochrome P450 Family 2 Subfamily C Member 9 (CYP2C9) small molecule antagonists: luciferase reporter qHTS assay (AID 1671198); also: nearly all actives have a fitted effect of over 50% in size; also: potency is read from the fitted curve at half-maximal effect; as to activity change, negative = inhibition: series mostly up to about 120 µM
In short: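 CYP2C9 activity was measured with a P450-Glo proluciferin substrate. Enzyme–substrate mix was held with compound for 10 min at room temperature, then NADPH regeneration solution was added for 1 h at 37C. Luciferin product was read as luminescence.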

[9] = molecular target: Cytochrome P450 1A2 (Homo sapiens) (UniProt P05177); assay: Cytochrome P450 Family 1 Subfamily A Member 2 (CYP1A2) small molecule antagonists: luciferase reporter qHTS assay (AID 1671199); also: nearly all actives have a fitted effect of over 50% in size; also: potency is read from the fitted curve at half-maximal effect; as to activity change, negative = inhibition: series mostly up to about 120 µM
In short: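 Read-out is luminescence from luciferin detection reagent (20 min) proportional to CYP1A2 activity; compounds in DMSO preincubated 10 min with enzyme and proluciferin substrate, then NADPH regeneration solution, 1 h, room temperature.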

[10] = molecular target: Voltage-gated inwardly rectifying potassium channel KCNH2 (Homo sapiens) (UniProt Q12809); assay: Human Ether-a-go-go-Related Gene (hERG) channel small molecule antagonists: fluorescence cell-based qHTS assay (AID 1671200); also: series mostly up to about 77 µM; nearly all actives have a fitted effect of over 50% in size
In short: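 Thallium flux as potassium surrogate: FluxOR II dye loaded 1 h at room temperature into hERG-expressing U2OS cells, then stimulus buffer added after 10 min. Kinetic 480 nm excitation/540 nm emission read, 2 min.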

[11] = molecular target: Cytochrome P450 3A4 (Homo sapiens) (UniProt P08684); assay: Cytochrome P450 Family 3 Subfamily A Member 4 (CYP3A4) small molecule antagonists: luciferase reporter qHTS assay (AID 1671201)
In short: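 Recombinant human CYP3A4 converts a proluciferin substrate to luciferin over 1 h at room temperature after NADPH regeneration solution is added (compound preincubated 10 min); detection reagent stops reaction, luminescence read 20 min later as relative units.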

Chain of Voltage-gated inwardly rectifying potassium channel KCNH2 (Homo sapiens) (Q12809 whole entry, looked up): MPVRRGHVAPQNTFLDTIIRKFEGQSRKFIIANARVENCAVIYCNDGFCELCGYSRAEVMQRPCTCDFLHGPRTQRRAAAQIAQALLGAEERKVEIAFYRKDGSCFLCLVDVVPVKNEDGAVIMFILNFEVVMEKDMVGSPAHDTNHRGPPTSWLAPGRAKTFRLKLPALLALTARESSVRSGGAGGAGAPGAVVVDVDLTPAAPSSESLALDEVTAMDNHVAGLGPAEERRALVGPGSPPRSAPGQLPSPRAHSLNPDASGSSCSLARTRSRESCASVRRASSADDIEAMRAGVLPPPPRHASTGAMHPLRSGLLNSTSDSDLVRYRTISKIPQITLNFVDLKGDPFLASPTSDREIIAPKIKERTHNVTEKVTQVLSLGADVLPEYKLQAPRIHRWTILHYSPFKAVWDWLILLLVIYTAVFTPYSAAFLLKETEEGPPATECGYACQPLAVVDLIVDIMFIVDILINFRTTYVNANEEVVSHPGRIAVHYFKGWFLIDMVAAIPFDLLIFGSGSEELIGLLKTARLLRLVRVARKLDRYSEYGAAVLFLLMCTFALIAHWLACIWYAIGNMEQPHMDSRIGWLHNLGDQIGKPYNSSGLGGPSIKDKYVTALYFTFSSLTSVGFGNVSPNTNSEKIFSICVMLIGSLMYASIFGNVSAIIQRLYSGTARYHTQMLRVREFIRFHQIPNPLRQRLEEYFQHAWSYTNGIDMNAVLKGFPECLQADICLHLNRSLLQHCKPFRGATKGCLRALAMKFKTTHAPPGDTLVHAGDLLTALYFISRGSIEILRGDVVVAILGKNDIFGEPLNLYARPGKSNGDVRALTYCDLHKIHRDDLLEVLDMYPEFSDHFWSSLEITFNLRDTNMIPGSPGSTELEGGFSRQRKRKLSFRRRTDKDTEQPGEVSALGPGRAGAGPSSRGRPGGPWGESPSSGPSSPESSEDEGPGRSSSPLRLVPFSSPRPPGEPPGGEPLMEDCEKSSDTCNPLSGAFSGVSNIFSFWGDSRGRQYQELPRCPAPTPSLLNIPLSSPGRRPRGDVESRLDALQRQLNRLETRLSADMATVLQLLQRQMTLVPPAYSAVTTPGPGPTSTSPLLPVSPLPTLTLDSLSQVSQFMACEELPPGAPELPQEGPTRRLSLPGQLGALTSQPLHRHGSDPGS
Chain of Cytochrome P450 3A4 (Homo sapiens) (P08684 whole entry, looked up): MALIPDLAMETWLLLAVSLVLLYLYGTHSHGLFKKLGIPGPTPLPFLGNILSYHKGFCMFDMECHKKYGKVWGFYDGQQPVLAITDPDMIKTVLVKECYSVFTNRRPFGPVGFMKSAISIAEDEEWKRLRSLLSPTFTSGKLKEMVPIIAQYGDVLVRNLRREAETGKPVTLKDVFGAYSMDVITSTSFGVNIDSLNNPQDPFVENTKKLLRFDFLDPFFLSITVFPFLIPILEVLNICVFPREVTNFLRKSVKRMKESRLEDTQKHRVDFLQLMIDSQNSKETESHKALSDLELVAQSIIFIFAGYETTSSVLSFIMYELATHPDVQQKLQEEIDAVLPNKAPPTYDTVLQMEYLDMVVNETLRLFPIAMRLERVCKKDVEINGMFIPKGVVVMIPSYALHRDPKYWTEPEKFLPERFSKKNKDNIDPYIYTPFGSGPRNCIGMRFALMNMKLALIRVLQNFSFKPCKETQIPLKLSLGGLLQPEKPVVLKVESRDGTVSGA
Chain of Cytochrome P450 2C19 (Homo sapiens) (P33261 whole entry, looked up): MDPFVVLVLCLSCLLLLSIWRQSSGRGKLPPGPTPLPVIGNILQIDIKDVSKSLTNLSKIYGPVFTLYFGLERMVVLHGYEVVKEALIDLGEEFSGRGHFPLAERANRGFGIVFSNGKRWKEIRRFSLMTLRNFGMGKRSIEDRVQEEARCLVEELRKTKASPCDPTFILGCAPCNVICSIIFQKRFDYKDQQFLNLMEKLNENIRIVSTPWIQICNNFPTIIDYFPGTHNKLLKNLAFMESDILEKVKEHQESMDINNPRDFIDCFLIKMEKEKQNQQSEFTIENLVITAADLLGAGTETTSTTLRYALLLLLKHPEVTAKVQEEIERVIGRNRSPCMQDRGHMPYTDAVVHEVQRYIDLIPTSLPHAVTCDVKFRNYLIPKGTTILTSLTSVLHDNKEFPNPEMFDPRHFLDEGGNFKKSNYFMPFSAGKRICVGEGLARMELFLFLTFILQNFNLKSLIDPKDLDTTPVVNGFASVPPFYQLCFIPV
Chain of Cytochrome P450 1A2 (Homo sapiens) (P05177 whole entry, looked up): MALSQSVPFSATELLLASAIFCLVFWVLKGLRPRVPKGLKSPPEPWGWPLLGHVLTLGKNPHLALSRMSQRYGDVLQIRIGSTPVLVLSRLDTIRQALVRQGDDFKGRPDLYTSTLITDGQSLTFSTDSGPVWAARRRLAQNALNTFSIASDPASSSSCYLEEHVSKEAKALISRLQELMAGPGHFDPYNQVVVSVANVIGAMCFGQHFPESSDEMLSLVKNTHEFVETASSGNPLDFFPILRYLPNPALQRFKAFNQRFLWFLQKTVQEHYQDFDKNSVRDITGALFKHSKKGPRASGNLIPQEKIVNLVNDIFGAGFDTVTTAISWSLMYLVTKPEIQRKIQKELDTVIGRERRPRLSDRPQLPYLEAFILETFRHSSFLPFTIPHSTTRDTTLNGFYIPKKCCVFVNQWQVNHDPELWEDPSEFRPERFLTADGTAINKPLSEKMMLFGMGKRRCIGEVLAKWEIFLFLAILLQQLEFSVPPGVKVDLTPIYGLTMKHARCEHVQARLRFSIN
Chain of Cytochrome P450 2C9 (Homo sapiens) (P11712 whole entry, looked up): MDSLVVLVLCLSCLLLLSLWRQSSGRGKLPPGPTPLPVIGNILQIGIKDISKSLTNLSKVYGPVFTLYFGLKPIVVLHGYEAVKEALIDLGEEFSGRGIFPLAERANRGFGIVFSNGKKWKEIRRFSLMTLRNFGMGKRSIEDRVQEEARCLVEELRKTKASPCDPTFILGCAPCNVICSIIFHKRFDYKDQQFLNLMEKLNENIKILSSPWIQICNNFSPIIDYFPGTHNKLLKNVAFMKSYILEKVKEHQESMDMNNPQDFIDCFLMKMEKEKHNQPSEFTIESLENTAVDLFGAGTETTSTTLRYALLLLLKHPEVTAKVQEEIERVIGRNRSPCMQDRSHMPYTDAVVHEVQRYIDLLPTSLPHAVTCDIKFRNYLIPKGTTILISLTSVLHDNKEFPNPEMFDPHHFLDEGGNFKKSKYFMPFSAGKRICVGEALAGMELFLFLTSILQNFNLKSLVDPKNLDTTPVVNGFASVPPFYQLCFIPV
Chain of Nuclear receptor subfamily 1 group I member 2 (Homo sapiens) (O75469 whole entry, looked up): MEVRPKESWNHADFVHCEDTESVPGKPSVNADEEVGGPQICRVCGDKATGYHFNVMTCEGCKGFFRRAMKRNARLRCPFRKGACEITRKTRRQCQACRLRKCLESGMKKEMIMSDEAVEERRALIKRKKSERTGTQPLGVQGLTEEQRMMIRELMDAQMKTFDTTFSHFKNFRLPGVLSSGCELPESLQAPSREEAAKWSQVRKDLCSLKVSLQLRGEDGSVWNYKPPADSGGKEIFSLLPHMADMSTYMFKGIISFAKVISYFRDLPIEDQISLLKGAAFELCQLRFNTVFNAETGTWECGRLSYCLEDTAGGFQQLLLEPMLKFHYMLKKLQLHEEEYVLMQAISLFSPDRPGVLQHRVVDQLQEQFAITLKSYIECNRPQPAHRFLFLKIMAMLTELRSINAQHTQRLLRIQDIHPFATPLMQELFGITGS
Chain of Cytochrome P450 2D6 (Homo sapiens) (P10635 whole entry, looked up): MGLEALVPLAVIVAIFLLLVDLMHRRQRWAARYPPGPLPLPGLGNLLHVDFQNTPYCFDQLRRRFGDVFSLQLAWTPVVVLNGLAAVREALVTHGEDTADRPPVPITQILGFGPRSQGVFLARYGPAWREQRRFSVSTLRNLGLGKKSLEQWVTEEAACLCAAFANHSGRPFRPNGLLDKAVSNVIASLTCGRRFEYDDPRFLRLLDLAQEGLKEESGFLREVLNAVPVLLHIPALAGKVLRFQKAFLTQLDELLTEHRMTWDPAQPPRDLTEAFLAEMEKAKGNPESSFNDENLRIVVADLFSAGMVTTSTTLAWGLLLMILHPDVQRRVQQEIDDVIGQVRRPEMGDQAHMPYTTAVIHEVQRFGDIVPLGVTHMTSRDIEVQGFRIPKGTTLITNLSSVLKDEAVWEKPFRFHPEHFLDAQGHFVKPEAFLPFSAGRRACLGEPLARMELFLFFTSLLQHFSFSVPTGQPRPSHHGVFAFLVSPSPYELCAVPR

Row | Compound | Potency [1] | Potency [2] | outcome [3] | Potency [4] | Potency [5] | Potency [6] | Potency [7] | Potency [8] | Potency [9] | Potency [10] | Potency [11] | caspase activation [1] | activity change, negative = cytotoxicity [2] | caspase-3/7 activation [3] | activity change, negative = cytotoxicity [4] | activation [5] | activity change, negative = inhibition [6] | activity change, negative = inhibition [10] | activity change, negative = inhibition [11]
1 | CC1=C(O)C(=O)OC1C (configuration not stated) | inactive | inactive | inactive | inactive | inactive | inactive | inactive | inactive | inactive | inactive | inactive |  |  |  |  |  |  |  | 
2 | FC(F)(F)C(Cl)(Cl)Cl | inactive | inactive | inactive | inactive | inactive | inactive | inactive | inactive | inactive | inactive | inactive |  |  |  |  |  |  |  | 
3 | OCCN1CCN(CCO)CC1 | inactive | inactive | inactive | inactive | inactive | inactive | inactive | inactive | inactive | inactive | inactive |  |  |  |  |  |  |  | 
4 | O=C(C(Cl)Cl)N1CCOC12CCCCC2 | inactive | 61.1 µM (active) | inactive | 61.1 µM (active) | 34.4 µM (active) | inactive | 39.9 µM (active) | 63.3 µM (active) |  | inactive | inactive |  |  |  |  |  |  |  | 
5 | CN(C)Cc1ccccc1 | inactive | inactive | inactive | inactive | inactive | 18 µM (active) | inactive |  |  | inactive | inactive |  |  |  |  |  |  |  | 
6 | N#CSCC(=O)O | inactive | inactive | inactive | inactive | inactive | inactive | inactive | inactive | inactive | inactive | inactive |  |  |  |  |  |  |  | 
7 | CC(C)Nc1nc(N)nc(Cl)n1 | inactive | inactive | inactive | inactive | inactive | inactive | inactive |  |  | inactive | inactive |  |  |  |  |  |  |  | 
8 | Oc1ccccc1F | inactive | inactive | inactive | inactive | inactive | inactive | inactive | inactive | 35.5 µM (active) | inactive | inactive |  |  |  |  |  |  |  | 
9 | CCOc1ccc(NS(=O)(=O)c2ccc(N)cc2)nn1 | inactive | inactive | inactive | inactive | inactive | inactive | 30.9 µM (active) | inactive |  | inactive | inactive |  |  |  |  |  |  |  | 
10 | O=[N+]([O-])c1nccn1CO[C@@H](CO)[C@H](O)CO | inactive | inactive | inactive | inactive | inactive | 38.9 µM (active) | inactive |  | inactive | inactive | inactive |  |  |  |  |  |  |  | 
11 | CCCCCOc1ccc(C2SC(=O)NC2=O)cc1OCC (configuration not stated) | inactive | inactive | inactive | inactive | 29.8 µM (active) | inactive | inactive |  |  | inactive |  |  |  |  |  |  |  |  | 
12 | COC(=O)c1ccc2cc(C(=O)OC)ccc2c1 |  |  |  |  |  |  |  | inactive | 2.58 µM (active) |  |  | -5.84% [at 19 µM] | 6.59% [at 19 µM] | -2.42% [at 19 µM] | -0.603% [at 19 µM] | 19.9% [at 19 µM] | -8.11% [at 23.6 µM] | 9.84% [at 15.8 µM] | 16.2% [at 23.6 µM]
13 | CCC1(C)NC(=O)NC1=O (configuration not stated) | inactive | inactive | inactive | inactive | inactive | inactive | inactive |  |  | inactive | inactive |  |  |  |  |  |  |  | 
14 | C[C@]12C(=O)OC(=O)[C@H]1[C@H]1C=C[C@@H]2C1 | inactive | inactive | inactive | inactive | inactive | inactive | inactive | inactive |  | inactive | inactive |  |  |  |  |  |  |  | 
15 | CC[C@H]1CC[C@H](NCc2cc3c(cc2OC)[C@H]2C[C@H]2C(=O)N3C)[C@H](c2ccccc2)N1 | inactive | 24.3 µM (active) | inactive | inactive | 17.2 µM (active) | 7.1 µM (active) | inactive |  |  | inactive |  |  |  |  |  |  |  |  | 
16 | CCOC(=O)c1cc(=O)c2c(OCC(COc3cccc4oc(C(=O)OCC)cc(=O)c34)OC(=O)[C@@H](N)CCCCN)cccc2o1 | inactive | inactive | inactive | inactive | inactive | inactive | inactive | 15.5 µM (active) |  | inactive |  |  |  |  |  |  |  |  | 
17 | CCNCCO | inactive | inactive | inactive | inactive | inactive | inactive | inactive |  | inactive | inactive | inactive |  |  |  |  |  |  |  | 
18 | CC(C)C(=O)OCC(C)(C)C(O)C(C)C (configuration not stated) | inactive | inactive | inactive | inactive | inactive | inactive | inactive |  |  | inactive | inactive |  |  |  |  |  |  |  | 
19 | COC(=O)/C=C(/C)N | inactive | inactive | inactive | inactive | inactive | inactive | inactive | inactive |  | inactive | inactive |  |  |  |  |  |  |  | 
20 | Cc1ccc([N+](=O)[O-])cc1Cl | inactive | inactive | inactive | inactive | 61.9 µM (active) | inactive | inactive |  | inactive | inactive | inactive |  |  |  |  |  |  |  | 
21 | COc1cc(C)ccc1C(C)C | inactive | inactive | inactive | inactive | inactive | inactive | inactive | inactive | inactive | inactive | inactive |  |  |  |  |  |  |  | 

— PubChem BioAssay (Tox21)
